Pf apPOL block: Pf-apPOL DNA polymerase inhibition; inhibition, % at 10 µM; Recombinant Pf-apPOL, molecular beacon fluorescence, 1.5 h; AID 1794808; hit rate 0.25% among 210,000
mHTT-CaM PPI inh: inhibitors of human mutant huntingtin-calmodulin interaction. AlphaScreen His-mHTT/GST-CaM binding, luminescence. inhibition, % at 15 µM. hit rate 3.6% among 190,000. AID 1671202
A number is an active result; . = inactive; / = not tested or not shown; ! = a repeat was not active. Hits are enriched below; roughly 3.6% of the tested compounds scored in any of these assays. Rule as the data show it: active = inhibition above about 50%; inactive = the rest.

SMILES	Pf apPOL block	mHTT-CaM PPI inh
CC(C)CC(=O)Nc1nnc2ccccn12	.	.
COc1ccc(/C=C/c2nc3ccccc3[nH]2)cc1	.	.
COc1c(C(=O)N2CCN(c3ccccc3)CC2)sc2cccc(F)c12	.	64
N#CSC(C#N)Cc1ccccc1 (configuration not stated)	.	.
COc1ccc(OC)c(NC(=O)c2ccoc2C)c1	.	.
COCCN=C1Nc2ncccc2NC12CCN(C(=O)c1ccc(F)c(Cl)c1)CC2	.	.
Cn1c(SCC(=O)c2ccccc2OC(F)F)nc2ccccc21	.	.
O=C(Cc1nc(-c2ccccn2)n[nH]1)Nc1ccccc1	.	73
O=C(Nc1cccc(Cl)c1)N1CCC2(CC1)Nc1cc(F)ccc1-n1cccc12	.	94.2
O=C(CN1C(=O)c2ccccc2S1(=O)=O)NCCc1c[nH]c2ccccc12	.	.
COc1ccc(Cl)cc1/C=C/c1ccc2cccc(O)c2n1	.	52.0
O=S(=O)(Nc1nccs1)c1ccc(N=Cc2cc(Br)ccc2O)cc1	.	88
COc1ccc(NC(=O)CSc2nc3c(c(=O)n2-c2ccc(Cl)cc2)SCC3)cc1	.	.
CC(C)NC(=O)N1CCCC(c2cccc(C(=O)NCc3ccc(N(C)C)cc3)c2)C1 (configuration not stated)	.	.
CSc1ccccc1NC(=O)c1ccc(-n2ccnc2)nn1	.	.
O=C(O)COc1ccc2c(c1)OC(=Cc1ccc(Cl)c(Cl)c1)C2=O	63	.
O=[N+]([O-])c1cccc(/C=C/c2nc(C=Nc3ccc(O)cc3)c(O)o2)c1	.	50
Clc1ccc(Nc2nc(NCCCn3ccnc3)nc3nc[nH]c23)cc1	.	99.0
CCOc1ccc(N(C(C)C(=O)Nc2ccc(F)c(Cl)c2)S(C)(=O)=O)cc1 (configuration not stated)	.	.
N#CC1=C(N)N(c2ccc(Br)cc2F)C2=C(C(=O)CCC2)C1c1cccs1 (configuration not stated)	.	54.0
Cc1onc(-c2ccccc2)c1C1=N/C(=C\C=C\c2ccccc2)C(=O)O1	.	68.0
O=C(c1ccc(Cl)cc1)c1cn[nH]c1-c1ccccc1O	.	95
O=C(Cc1nc(-c2ccccc2)n[nH]1)Nc1ccc(F)cc1	.	.
CCCn1cc2c3c(cccc31)CN(C(=O)c1ccccc1)CC2	.	70
Oc1c(Cl)cc(Cl)cc1C=NNC(=S)NC1CC2CCC1C2 (configuration not stated)	.	/
SMILES	Pf apPOL block	mHTT-CaM PPI inh
CCC(=O)N1CCc2c(C(=O)NC3CC3)cccc21	.	.
O=C(O)c1cc(N2C(=O)C=CC2=O)ccc1Cl	54.6	/
S=C1NC2(CCCC2)NN1c1ccccc1	.	/
Cc1cccc(NC2=C(NCCO)C(=O)c3ccccc3C2=O)c1	.	74
Cc1ccc2[nH]c3c(cc(NCCO)c4c(=O)c5ccccc5c(=O)c43)oc2c1	.	.
CCCSc1nnc2c(n1)OC(/C=C/c1ccco1)Nc1ccccc1-2 (configuration not stated)	.	54
O=C(NCc1ccccc1)C1CC(=O)N(C2CC3CCC2C3)C1 (configuration not stated)	.	.
CCN(CC)CCNC(=O)COc1ccc(OC)cc1	.	.
O=[N+]([O-])c1ccc(-c2csc(=Nc3ccccc3)n2CCO)cc1	.	.
CCCN(CCC)CCCNC(=O)C1CCN(c2nc3ccc(OC)cc3s2)CC1	.	.
NC(=S)N=Nc1c2nnnc2c(NNC(N)=S)c2n[nH][nH]c12	/	100.1
O=C(Oc1cccc(OC(=O)N2CCOCC2)c1)N1CCOCC1	.	.
Cc1nc2c(C(=O)NCc3ccccc3)c[nH]n2c(=O)c1Cc1ccccc1Cl	.	.
Cc1cccc(NC(=O)c2ccc(SCCN3CCCCC3)nc2)c1	.	.
O=C(Nc1cccc(Cl)c1)N1CCC2(CC1)Nc1ccccc1-n1cccc12	.	.
CCSC1=NSC2=NC(=O)/C(=C\c3ccc(Br)o3)C(=N)N12	.	.
O=C(O)C1=CC(=C(c2ccc(O)c(C(=O)O)c2)c2ccc(O)c(C(=O)O)c2)C=CC1=O	92.1	/
CC1C=CCC2C(=O)N(c3cc([N+](=O)[O-])ccc3F)C(=O)C12 (configuration not stated)	.	.
CCN1C(=O)/C(=C2\C=Cc3ccccc3N2CC)SC1=Nc1ccc(OC)cc1	.	55.0
Cc1nnc(N2C(=O)C(O)=C(C(=O)c3cccs3)C2c2ccccc2F)s1 (configuration not stated)	.	.
CSc1ccccc1C(=O)NCC(O)c1ccsc1 (configuration not stated)	.	.
Cc1ccc(CN2CCC(OCc3nc(-c4cccnc4)no3)CC2)o1	.	.
Cc1ccc(S(=O)(=O)N2CCN(C(C)c3ccccc3)CC2)cc1F (configuration not stated)	.	.
CCCn1cc2c3c(cccc31)CN(C(=O)CC(C)(C)C)CC2	.	.
Cc1nn(C)cc1S(=O)(=O)NCCCN1CCOCC1	.	.
SMILES	Pf apPOL block	mHTT-CaM PPI inh
CCOc1ccc(N=c2scc(-c3ccccc3)n2CCO)cc1	.	.
Cc1sc2ccn(Cc3ccc(F)cc3)c(=O)c2c1C(=O)N1CCOCC1	.	.
Cc1ccc(C(c2ccc(C)o2)c2ccccc2Br)o1	.	.
NC(=O)c1c(N)sc2c1CCC2	.	/
CCOc1cccc(/C=C/c2ccc3cccc(O)c3n2)c1OC	.	.
Cn1cc(CN2CCC(C(=O)NCc3ccco3)CC2)c2cc(Cl)ccc21	.	.
CC1=C(C)C(=NS(=O)(=O)c2ccccc2)C=CC1=O	.	.
Fc1ccc(NC/C=C/c2ccco2)cc1Cl	.	91
COc1ccc(-c2nc3cc(C(C)(C)C)ccc3o2)cc1O	.	61
COc1ccc(CNC(=O)CN(C)S(=O)(=O)c2ccc3[nH]c4c(c3c2)CCCC4)cc1	.	.
CCN(c1cccc(C)c1)S(=O)(=O)c1ccc2c(c1)CC(C)N2C(C)=O (configuration not stated)	.	.
CCn1c(=O)c(C(=O)N(C)C)nc2cc(C)c(C)cc21	.	.
Cc1ccccc1N=c1scc(-c2ccccc2)n1Cc1ccco1	.	73.0
CCN(CC)c1ccc(Nc2nc(-c3ccccc3)cs2)cc1	.	80
Oc1ccc(Cl)cc1N=Cc1cc(Cl)cc(Cl)c1O	.	.
CCOc1ccc(C2CC(c3ccccc3O)=NN2)cc1 (configuration not stated)	.	.
O=C(c1ccc(-c2cccs2)nc1)N1CCCCC1	.	.
Oc1ccc(Br)c2c1NC(c1ccc(Cl)cc1)C1CC=CC21 (configuration not stated)	.	100
COc1ccc(C=C2Oc3c(ccc4c3CN(c3ccc5c(c3)OCCO5)CO4)C2=O)cc1OC	.	.

Compound activity (PubChem BioAssay)
